Measurements reported in PubChem BioAssay (NCATS).
Results filed as inconclusive are left out. Calls of active or inactive are those of the source. Calls come from the whole dose curve; as a rule, active = well fitted curve in the direction sought with a large enough effect; inconclusive = small, poorly fitted or top-dose-only effect, or another doubt; inactive = no such curve, though single readings can be large; an effect the other way counts as inactive or inconclusive.

system: not listed separately; assay: qHTS to identify inhibitors of the type 1 interferon - major histocompatibility complex class I in skeletal muscle: primary screen against the NCATS Mechanism Interrogation Plate v5.0 (MIPE) Libary (AID 1347411); conditions: iHSKM cells + IFN-b, HiBiT-tagged MHC-I luminescence, 24 h; series mostly up to 45.8 µM; activity change, negative = inhibition: at the top concentration; note: nearly all actives have a fitted effect of over 65% in size; note: potency is the fitted concentration of half-maximal effect;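 for activity change, negative = inhibition: plate controls were vehicle for no effect and reference inhibitor for full effect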
Summary of the method: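 Immortalized human C25cl48 myoblasts with HiBit knocked into endogenous HLA-B*08:01 were stimulated with 4.0 ng/ml IFN-beta and exposed to compounds (11-point 1:3 titration, top 46 uM final) for 24 hrs at 37 C; HiBiT lytic luminescence measured.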

| Structure (SMILES) | activity change, negative = inhibition | Potency |
| --- | --- | --- |
| COc1ccc2cccc(CCNC(C)=O)c2c1 | -21.4% (inactive) | – |
| CC(=O)O[C@]1(C(C)=O)CC[C@H]2[C@@H]3C=C(Cl)C4=CC(=O)[C@@H]5C[C@@H]5[C@]4(C)[C@H]3CC[C@@]21C | -18.5% (inactive) | – |
| COc1cccc(-c2cc(=O)c3ccccc3o2)c1N | -22.1% (inactive) | – |
| COC(=O)[C@@H]1[C@H]2C[C@H]3c4[nH]c5ccccc5c4CCN3C[C@@H]2CC[C@@H]1O | -7.78% (inactive) | – |
| Clc1ccc(Cn2c(CN3CCCC3)nc3ccccc32)cc1 | 6.34% (inactive) | – |
| C[N+](C)(C)CC(=O)O | 19.2% (inactive) | – |
| O=C(CCCCCCC(=O)Nc1ccccc1)NO | – | 1.47 µM (active) |
| COc1cc2ncnc(Nc3ccc(F)c(Cl)c3)c2cc1OCCCN1CCOCC1 | -4.11% (inactive) | – |
| O=C(O)C(O)Cc1ccc(O)c(O)c1 (stereo not drawn) | -11.2% [at 91.7 µM] (inactive) | – |

target: Protein phosphatase 1D (Homo sapiens) (UniProt O15297); assay: RapidFire Mass Spectrometry qHTS Assay for Modulators of WT P53-Induced Phosphatase 1 (WIP1) (AID 1347424); conditions: WIP1 dephosphorylation of phosphopeptide, RapidFire MS; series mostly up to 63 µM; activity change, negative = inhibition: at the top concentration;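 note: amount of dephosphorylated VEPPL-S-QETFS peptide product formed by WIP1; plate controls were DMSO wells for no effect and GSK830371 inhibitor control at 10 µM for full effect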
Summary of the method: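 10 nM WIP1 + cpd, 1 h RT; + 2 uM VEPPL-pS-QETFS, 5 min RT; stop 0.5% formic acid; labelled product standard 1 uM; RapidFire MS. Buffer 50 mM Tris pH 7.5, 30 mM MgCl2, 1 mM TCEP.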

Chain of Protein phosphatase 1D (Homo sapiens) (O15297 whole entry, looked up): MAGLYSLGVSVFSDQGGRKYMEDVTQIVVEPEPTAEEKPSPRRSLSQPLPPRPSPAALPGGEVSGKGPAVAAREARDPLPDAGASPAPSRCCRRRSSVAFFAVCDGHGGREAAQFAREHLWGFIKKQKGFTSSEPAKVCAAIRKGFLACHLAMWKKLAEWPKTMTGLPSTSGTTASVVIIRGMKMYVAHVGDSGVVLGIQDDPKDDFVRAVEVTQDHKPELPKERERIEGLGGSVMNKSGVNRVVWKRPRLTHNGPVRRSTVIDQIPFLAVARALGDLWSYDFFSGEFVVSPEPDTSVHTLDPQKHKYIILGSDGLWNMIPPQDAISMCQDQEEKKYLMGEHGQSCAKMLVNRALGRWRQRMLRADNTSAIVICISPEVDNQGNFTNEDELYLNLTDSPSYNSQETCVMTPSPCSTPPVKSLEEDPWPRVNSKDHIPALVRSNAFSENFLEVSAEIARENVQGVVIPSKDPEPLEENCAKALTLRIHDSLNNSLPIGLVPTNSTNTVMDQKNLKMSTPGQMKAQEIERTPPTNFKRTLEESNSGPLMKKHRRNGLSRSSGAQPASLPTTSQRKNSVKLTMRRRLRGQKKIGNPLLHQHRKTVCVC

| Structure (SMILES) | activity change, negative = inhibition | outcome |
| --- | --- | --- |
| CCN(CC)C(=O)c1ccc(O)c(OC)c1 | 18.8% (inactive) | – |
| CC(=O)c1ccc(S(=O)(=O)NC(=O)NC2CCCCC2)cc1 | 10.2% (inactive) | – |
| CC(=O)N[C@@H](CS)C(=O)O | 1.82% (inactive) | – |
| CC(=O)CCCCn1c(=O)c2c(ncn2C)n(C)c1=O | 6.49% (inactive) | – |
| COc1ccc2cccc(CCNC(C)=O)c2c1 | -3.12% (inactive) | – |
| CCn1cc(C(=O)O)c(=O)c2ccc(C)nc21 | 5.63% (inactive) | – |
| CCN(CC)CCOC(=O)c1ccc(N)cc1 | 4.39% (inactive) | – |
| CCN1CCC[C@H]1CNC(=O)c1cc(S(N)(=O)=O)ccc1OC | -4.89% (inactive) | – |
| C[C@@H](O)[C@H]1C(=O)N2C(C(=O)O)=C(S[C@@H]3CN[C@H](C(=O)N(C)C)C3)[C@H](C)[C@H]12 | – | inactive |
| O=C(NCCN1CCOCC1)c1ccc(Cl)cc1 | 6.92% (inactive) | – |
| COC(=O)[C@@H]1[C@H]2C[C@H]3c4[nH]c5ccccc5c4CCN3C[C@@H]2CC[C@@H]1O | 16.3% (inactive) | – |
| Clc1ccc(Cn2c(CN3CCCC3)nc3ccccc32)cc1 | 29.9% (inactive) | – |
| C[N+](C)(C)CC(=O)O | -10.3% (inactive) | – |
| CN(C)CCC(c1ccccc1)c1ccccn1 (stereo not drawn) | -0.0413% (inactive) | – |
| O=C(CCCCCCC(=O)Nc1ccccc1)NO | 2.93% (inactive) | – |
| COc1cc2ncnc(Nc3ccc(F)c(Cl)c3)c2cc1OCCCN1CCOCC1 | 16.6% (inactive) | – |
| COc1ccccc1N1CCN(CCCNc2cc(=O)n(C)c(=O)n2C)CC1 | -2.84% (inactive) | – |
| Cc1cccc(C)c1OCC(C)N (stereo not drawn) | -0.559% (inactive) | – |
| CC[C@]1(O)C[C@@H]2CN(CCc3c([nH]c4ccccc34)[C@@](C(=O)OC)(c3cc4c(cc3OC)N(C)[C@H]3[C@@](O)(C(=O)OC)[C@H](OC(C)=O)[C@]5(CC)C=CCN6CC[C@]43[C@@H]65)C2)C1 | – | inactive |
| CN1C[C@H]2c3ccccc3Oc3ccc(Cl)cc3[C@@H]2C1 | 2.72% (inactive) | – |
| O=C1NCC2(CCN(CCc3ccccc3)CC2)O1 | -0.715% (inactive) | – |
| NCCS | -1.62% (inactive) | – |
| O=C1NC(=O)C(c2ccccc2)(c2ccccc2)N1 | -10.9% (inactive) | – |
| O=C(O)CCc1nc(-c2ccccc2)c(-c2ccccc2)o1 | -7.71% (inactive) | – |
| C[N+](C)(C)CCCCCC[N+](C)(C)C | 12.6% (inactive) | – |
| CC(C)NCC(O)COc1cccc2[nH]ccc12 (stereo not drawn) | -17% (inactive) | – |

system: not listed separately; assay: Validation qHTS assay for inhibitors of Activation Induced Cytidine Deaminase (AID): UDG Counterscreen signal (AID 1347427); conditions: biochemical UDG counterscreen, fluorescence signal; series mostly up to 115 µM; activity, negative = inhibition: at the top concentration; note: 0% is about no effect
Summary of the method: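 Counterscreen read of UDG activity (2 U/mL, 4/3x) in the FRET deamination format with AID (1 uM, 4/3x), DJC20/DJC23 substrates (250 nM, 4x), 4 h at room temperature. NaOH stop, fluorescence at 560 ex/665 em.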

| Structure (SMILES) | activity, negative = inhibition | outcome |
| --- | --- | --- |
| CCN(CC)C(=O)c1ccc(O)c(OC)c1 | 9.13% (inactive) | – |
| CC(=O)c1ccc(S(=O)(=O)NC(=O)NC2CCCCC2)cc1 | 13.2% (inactive) | – |
| CC(=O)N[C@@H](CS)C(=O)O | 6.97% (inactive) | – |
| CC(=O)CCCCn1c(=O)c2c(ncn2C)n(C)c1=O | 10.4% (inactive) | – |
| CCn1cc(C(=O)O)c(=O)c2ccc(C)nc21 | 10% (inactive) | – |
| CCN(CC)CCOC(=O)c1ccc(N)cc1 | 3.54% (inactive) | – |
| CCN1CCC[C@H]1CNC(=O)c1cc(S(N)(=O)=O)ccc1OC | 8.91% (inactive) | – |
| CC(=O)O[C@]1(C(C)=O)CC[C@H]2[C@@H]3C=C(Cl)C4=CC(=O)[C@@H]5C[C@@H]5[C@]4(C)[C@H]3CC[C@@]21C | -0.523% (inactive) | – |
| O=C(NCCN1CCOCC1)c1ccc(Cl)cc1 | 9.21% (inactive) | – |
| COc1cccc(-c2cc(=O)c3ccccc3o2)c1N | 3.4% (inactive) | – |
| COC(=O)[C@@H]1[C@H]2C[C@H]3c4[nH]c5ccccc5c4CCN3C[C@@H]2CC[C@@H]1O | 9.85% (inactive) | – |
| Clc1ccc(Cn2c(CN3CCCC3)nc3ccccc32)cc1 | 8.73% (inactive) | – |
| COc1ccc(Cc2nccc3cc(OC)c(OC)cc23)cc1OC | -8.81% (inactive) | – |
| CN(C)CCC(c1ccccc1)c1ccccn1 (stereo not drawn) | 6.22% (inactive) | – |
| CCCCC1C(=O)N(c2ccccc2)N(c2ccccc2)C1=O | 3.45% (inactive) | – |
| COc1ccccc1N1CCN(CCCNc2cc(=O)n(C)c(=O)n2C)CC1 | 7.73% (inactive) | – |
| Cc1cccc(C)c1OCC(C)N (stereo not drawn) | 4.54% (inactive) | – |
| CC1=C(/C=C/C(C)=C/C=C/C(C)=C/C(=O)Nc2ccc(O)cc2)C(C)(C)CCC1 | -5.04% (inactive) | – |
| O=C1NCC2(CCN(CCc3ccccc3)CC2)O1 | 15.1% (inactive) | – |
| NCCS | 2.97% (inactive) | – |
| O=C1NC(=O)C(c2ccccc2)(c2ccccc2)N1 | – | inactive |
| O=C(O)CCc1nc(-c2ccccc2)c(-c2ccccc2)o1 | 8.16% (inactive) | – |
| C[N+](C)(C)CCCCCC[N+](C)(C)C | – | inactive |
| CC(C)NCC(O)COc1cccc2[nH]ccc12 (stereo not drawn) | -4.73% (inactive) | – |

target: Single-stranded DNA cytosine deaminase (Homo sapiens) (UniProt Q9GZX7); assay: Validation qHTS assay for inhibitors of Activation Induced Cytidine Deaminase (AID): AID signal (AID 1347429); conditions: Recombinant AID, FRET ssDNA deamination with UDG, fluorescence; series mostly up to 115 µM; activity change, negative = inhibition: at the top concentration; note: % is set by controls: 0 for no effect and ±100 for the full control effect
Summary of the method: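 AID and UDG were combined and compounds added at final up to 114 uM, then DJC20/DJC23 FRET substrate was added for 4 hr at room temperature. NaOH was then added for 30 min before fluorescence was read at 540/590 nm.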

Chain of Single-stranded DNA cytosine deaminase (Homo sapiens) (Q9GZX7 whole entry, looked up): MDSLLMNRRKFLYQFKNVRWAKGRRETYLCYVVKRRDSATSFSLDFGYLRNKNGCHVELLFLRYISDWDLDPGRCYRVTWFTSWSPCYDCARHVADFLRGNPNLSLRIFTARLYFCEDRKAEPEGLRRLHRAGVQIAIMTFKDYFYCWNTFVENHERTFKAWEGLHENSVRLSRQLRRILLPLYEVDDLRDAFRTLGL

| Structure (SMILES) | activity change, negative = inhibition | Potency |
| --- | --- | --- |
| CCN(CC)C(=O)c1ccc(O)c(OC)c1 | 11.7% (inactive) | – |
| CC(=O)c1ccc(S(=O)(=O)NC(=O)NC2CCCCC2)cc1 | 20.4% (inactive) | – |
| CC(=O)N[C@@H](CS)C(=O)O | 10% (inactive) | – |
| CC(=O)CCCCn1c(=O)c2c(ncn2C)n(C)c1=O | 18% (inactive) | – |
| CCn1cc(C(=O)O)c(=O)c2ccc(C)nc21 | 21% (inactive) | – |
| CCN(CC)CCOC(=O)c1ccc(N)cc1 | 12.1% (inactive) | – |
| CCN1CCC[C@H]1CNC(=O)c1cc(S(N)(=O)=O)ccc1OC | 19% (inactive) | – |
| CC(=O)O[C@]1(C(C)=O)CC[C@H]2[C@@H]3C=C(Cl)C4=CC(=O)[C@@H]5C[C@@H]5[C@]4(C)[C@H]3CC[C@@]21C | -8.51% (inactive) | – |
| O=C(NCCN1CCOCC1)c1ccc(Cl)cc1 | 14.7% (inactive) | – |
| COc1cccc(-c2cc(=O)c3ccccc3o2)c1N | 29.4% (inactive) | – |
| COC(=O)[C@@H]1[C@H]2C[C@H]3c4[nH]c5ccccc5c4CCN3C[C@@H]2CC[C@@H]1O | 52.3% (inactive) | – |
| Clc1ccc(Cn2c(CN3CCCC3)nc3ccccc32)cc1 | 10.7% (inactive) | – |
| COc1ccc(Cc2nccc3cc(OC)c(OC)cc23)cc1OC | 256% (inactive) | – |
| CN(C)CCC(c1ccccc1)c1ccccn1 (stereo not drawn) | 7.52% (inactive) | – |
| CCCCC1C(=O)N(c2ccccc2)N(c2ccccc2)C1=O | 6.79% (inactive) | – |
| COc1ccccc1N1CCN(CCCNc2cc(=O)n(C)c(=O)n2C)CC1 | 20.9% (inactive) | – |
| Cc1cccc(C)c1OCC(C)N (stereo not drawn) | 11.8% (inactive) | – |
| CC1=C(/C=C/C(C)=C/C=C/C(C)=C/C(=O)Nc2ccc(O)cc2)C(C)(C)CCC1 | 8.49% (inactive) | – |
| O=C1NCC2(CCN(CCc3ccccc3)CC2)O1 | 18.9% (inactive) | – |
| NCCS | 18.6% (inactive) | – |
| O=C1NC(=O)C(c2ccccc2)(c2ccccc2)N1 | – | inactive |
| O=C(O)CCc1nc(-c2ccccc2)c(-c2ccccc2)o1 | 8.48% (inactive) | – |
| C[N+](C)(C)CCCCCC[N+](C)(C)C | – | inactive |
| CC(C)NCC(O)COc1cccc2[nH]ccc12 (stereo not drawn) | 61% (inactive) | – |
